Source: PubChem (National Center for Advancing Translational Sciences (NCATS))
Most compounds without a hit are left out; they make up all but 8.9% or so of the library.
KB-V1 cytotox = kills drug-selected multidrug resistant KB-V1 cells | KB-V1 MDR cells viability, CellTiter-Glo, 72 h | Potency, µM (highest dose often 46.1 µM), usual class: cytotoxic | actives 3.4% (n = 400,000) | AID 1347076; further: nearly all actives have a fitted effect of over 60% in size
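Drug-selected KB-V1 cells, grown in DMEM lacking phenol red with 10% FBS, receive compound titrations; after three days at 37 degrees C, surviving cell ATP is quantified by CellTiter-Glo luminescence and responses normalized and curve-fitted.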
KB-3-1 tox = KB-3-1 parental cell cytotoxicity; KB-3-1 viability, CellTiter-Glo ATP luminescence, 72 h; actives 1.4% (n = 400,000); Potency, µM (series often up to 46.1 µM), actives largely listed as cytotoxic; further: nearly all actives have a fitted effect of over 60% in size
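Viability of parental KB-3-1 cells, measured by CellTiter-Glo luminescence, followed a 72 h incubation at 37 °C with pinned compounds in phenol-red-free DMEM containing 10% FBS.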
SW480 rerep = induces DNA re-replication in SW480 colon adenocarcinoma cells | Potency, µM (top dose mostly 46.1 µM), actives largely listed as activators | SW480 DNA re-replication, Hoechst DNA content imaging, 48 h | actives 1.8% (n = 340,000); further: nearly all actives have a fitted effect of over 55% in size
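250 cells/well; 23 nL cpd via pin tool; 48 hr, 37 C, 5% CO2; Hoechst 40 min; imager read of total nuclear intensity, ex 405/em 500-530 nm.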
DRD3 agonist = agonists of human D3 dopamine receptor | actives 0.58% (n = 410,000) | max activation, % | P35462 | D3R DiscoveRx beta-arrestin cells, luminescence, 90 min; in the data active means max activation above about 30%
Target sequence (P35462 whole entry, looked up): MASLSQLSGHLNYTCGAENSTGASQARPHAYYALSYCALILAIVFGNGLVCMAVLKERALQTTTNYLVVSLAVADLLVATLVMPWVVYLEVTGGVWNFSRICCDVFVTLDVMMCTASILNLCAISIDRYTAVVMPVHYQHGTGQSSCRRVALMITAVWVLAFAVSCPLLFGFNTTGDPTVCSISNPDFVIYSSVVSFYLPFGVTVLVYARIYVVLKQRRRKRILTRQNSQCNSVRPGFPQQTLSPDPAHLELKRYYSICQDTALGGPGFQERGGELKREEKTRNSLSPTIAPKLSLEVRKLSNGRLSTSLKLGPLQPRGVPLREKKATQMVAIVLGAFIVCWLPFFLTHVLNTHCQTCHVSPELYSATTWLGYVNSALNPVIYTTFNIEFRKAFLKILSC
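Agonist mode: compounds and dopamine controls were applied to plated cells for 90 min at 37 degrees C after an overnight attachment at 1500 cells/well. Luminescent read-out followed 30 - 60 minutes at room temperature with DiscoveRx detection reagent.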
DRD3 antagonist = blocks the human D3 dopamine receptor; D3R cells, DiscoveRx beta-arrestin luminescence, antagonist mode; active compounds read low; max response, negative = inhibition, %; actives 2.5% (n = 360,000); in the data active means max response below about -50%; inconclusive means no clear call, values can overlap the other calls
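Cells expressing the human receptor were seeded at 1500 cells/well, incubated overnight at 37 degrees C in 5% CO2, then exposed to library compounds with dopamine controls for 90 minutes at 37 degrees C before luminescent detection.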
MCF10A rereplic = inducers of DNA re-replication in MCF 10A breast cells | Potency, µM (highest dose often 46.1 µM), most hits filed as activators | actives 2.9% (n = 350,000) | MCF 10A DNA re-replication, Hoechst nuclear intensity, 48 h; further: nearly all actives have a fitted effect of over 50% in size
Hits are given with their value; – = inactive; ? = inconclusive; · = no result given; [ ] = another dose, or the depositor's remark. Unless noted, the call rests on the fitted dose curve; in most records, active means well fitted curve in the direction sought with a large enough effect; inconclusive means small, poorly fitted or top-dose-only effect, or another doubt; inactive means no such curve, though single readings can be large; an effect the other way counts as inactive or inconclusive.

SMILES	KB-V1 cytotox	KB-3-1 tox	SW480 rerep	DRD3 agonist	DRD3 antagonist	MCF10A rereplic
COc1ccc(N2CCN(C3CCCN(S(=O)(=O)c4ccc(C)cc4C)C3)CC2)cc1 (centres undefined)	–	26µM	?	–	–	?
Cc1ccccc1S(=O)(=O)N(C)C[C@@H]1OCc2cnnn2CCCC(=O)N([C@@H](C)CO)C[C@H]1C	?	–	·	–	–	·
COc1ccc2[nH]c(=O)c(CN(c3ccccc3)S(=O)(=O)c3ccccc3)cc2c1	·	·	?	33	–	–
COc1nccnc1NS(=O)(=O)c1ccc(N=Cc2c(C)[nH]n(-c3ccc(C)c(C)c3)c2=O)cc1	?	?	–	–	-60	–
COC(=O)[C@H]1[C@H]2C[C@@H]3c4[nH]c5cc(OC)ccc5c4CCN3C[C@H]2C[C@H](OC)[C@@H]1OC	·	·	·	–	·	·
Cn1c(-c2ccccc2)cc2ccccc21	–	–	–	–	–	–
COc1cc(C(=O)N/N=C/c2ccc3c(c2)c2ccccc2n3C)ccc1O	?	?	?	–	–	13µM
COC(=O)c1c(-c2ccc(Cl)cc2)noc1N1CCN(c2cccc(OC)c2)CC1	–	–	·	82	·	·
c1nc(N2CCCCCC2)c2[nH]cnc2n1	23µM	–	–	–	–	–
CC(=O)c1ccc(N2CCN(c3ncnc4c3c(-c3ccccc3)cn4-c3cccc(C)c3)CC2)cc1	·	·	·	–	·	·
c1ccc(N(c2ccccc2)c2nc(N3CCCC3)nc(-n3ccnc3)n2)cc1	–	–	?	–	–	3.7µM
CCC(CC)C(=O)Oc1c(Sc2ccccc2[N+](=O)[O-])c(C)nn1C(C)(C)C	14.6µM	–	–	–	–	–
O=C(NN1CCOCC1)c1cccc2ccccc12	?	–	–	–	–	–
O=C(c1ccc2ccccc2c1)C1CCCN(S(=O)(=O)c2cccnc2)C1 (centres undefined)	16.4µM	–	–	–	–	–
COc1ccccc1N1CCN(C2CCCN(S(=O)(=O)c3cccc(Cl)c3)C2)CC1 (centres undefined)	–	–	?	–	?	–
CC(C)c1noc2ncc(C(=O)c3cc(Cl)cc(Cl)c3O)cc12	16µM	?	?	–	–	?
CCOc1ccc(-n2c(SCC(=O)N3CCCCCC3)nc3c([nH]c4ccccc43)c2=O)cc1	–	–	·	–	·	·
O=[N+]([O-])c1cc(-n2cccc2)ccc1N1CCOCC1	6.51µM	?	–	–	–	–
O=C(/C=C/c1cccc(F)c1)OCC(=O)N1CCCC1	–	–	8.2µM	–	–	?
Cc1ccc2ccc(C3C(=O)c4ccccc4C3=O)nc2c1	–	–	–	–	-64	–
CSc1ccc(/C=C2\C=C(C(O)c3ccc(SC)cc3)c3ccccc32)cc1 (centres undefined)	?	16.4µM	·	·	·	·
COc1ccc(/C(O)=C2/C(=O)C(=O)N(Cc3cccnc3)C2c2ccncc2)cc1F (centres undefined)	–	–	–	–	-135.9	–
NNC(=O)/C(=N/Nc1ccccc1)S(=O)(=O)c1ccc(Cl)cc1	–	18µM	?	–	?	?
Cc1ccc(COc2ccsc2C(=O)O)cc1	–	–	–	–	–	–
Cc1cccc(-c2nc3ccccc3n3c(-c4ccccc4)c4c(=O)n(C)c(=O)n(C)c4c23)c1	–	–	·	–	·	·
SMILES	KB-V1 cytotox	KB-3-1 tox	SW480 rerep	DRD3 agonist	DRD3 antagonist	MCF10A rereplic
CCOC(=O)Cc1csc(NS(=O)(=O)c2ccc3c4c(cccc24)C(=O)N3CC)n1	–	–	–	–	-65.9	?
COc1ccc(C2(O)CCN(Cc3nnnn3Cc3ccc(C)cc3)CC2)cc1	–	–	?	–	?	21µM
Oc1ccc(COCc2ccccc2)c2cccnc12	?	?	3.26µM	–	?	?
O=C1/C(=C/C=C/c2ccccc2)Oc2c1ccc(O)c2CN1CCN(CCO)CC1	–	?	–	–	–	?
Cc1ccc(NC(=O)C2=CC(c3ccc4c(c3)OCO4)=NS(=O)(=O)N2C)cc1	–	–	·	–	·	·
CCOC(=O)C1=CN(Cc2cccc(I)c2)S(=O)(=O)N(C)C1C (centres undefined)	–	–	?	–	-67	?
O/N=C/c1ccc(OCc2ccccc2)c(Cl)c1	?	?	–	–	–	–
O=S(=O)(c1ccc(Cl)nc1)N(Cc1ccccc1)Cc1ccccc1	18µM	–	–	–	–	?
COc1ccc(NS(=O)(=O)c2cccc(C(=O)NCC(c3ccc(OC)cc3)N3CCCC3)c2)cc1 (centres undefined)	–	–	–	–	?	–
COc1cc(-c2ccno2)ccc1S(=O)(=O)N1CCN(c2ccc(C(C)=O)cc2)CC1	–	–	·	–	·	·
CCOc1ccccc1CNC(=O)CC(C)n1ccc(C)n1 (centres undefined)	–	–	·	–	·	·
CCOC(=O)Cn1c(=O)n(C2CCCCC2)c2nc(-c3ccc(C(C)C)cc3)nc(C(N)=O)c21	–	?	·	–	·	·
Nc1cc(N2CCOCC2)c(Cl)cc1[N+](=O)[O-]	6.51µM	–	–	–	–	–
Cc1[nH]c2ccccc2c1SCC(=O)N1CCCCC1	–	–	–	–	–	5.8µM
O=[N+]([O-])c1ccc(/C=N/Nc2ccnc3cc(Cl)ccc23)o1	–	–	3.66µM	–	–	–
COc1ccc(Nc2nc3cc(C)ccc3cc2C#N)c(OC)c1	–	2.1µM	?	–	–	?
CCOC(=O)N1CCN(C(=O)CN(c2ccc(OCc3ccccc3)cc2)S(C)(=O)=O)CC1	5.2µM	–	–	–	–	–
COC(=O)c1c(NS(=O)(=O)c2cccs2)sc2c1CCCC2	–	–	–	–	-57	–
Cc1ccc(NC(=O)CSc2nc3c(oc4ccccc43)c(=O)n2Cc2ccco2)cc1	–	–	·	–	·	·
COc1ccc(NC(=O)Cn2cnc3c(nc4n3CCCCC4)c2=O)c(OC)c1	–	–	·	–	·	·
CCC(=O)N1CCc2cc(Br)cc(S(=O)(=O)NCCc3ccc(OC)c(OC)c3)c21	–	–	·	–	·	·
CCC(c1nnnn1Cc1ccccc1)N1CCN(c2ccc(OC)cc2)CC1 (centres undefined)	?	–	?	–	–	–
Cc1cccnc1NC(=O)c1ccc(NS(=O)(=O)c2ccc3[nH]c(=O)[nH]c3c2)cc1	–	–	–	–	–	–
COCCN(CCOC)S(=O)(=O)c1ccc(C(=O)Nc2nc(-c3ccccc3)c(C(=O)c3ccccc3)s2)cc1	?	–	–	–	–	?
COc1ccc(C(=O)C[n+]2cc(-c3ccc(OC)cc3)n3c2CCCC3)cc1	?	?	?	–	–	–
O=c1[nH]c2cc3c(cc2cc1CN(Cc1ccccc1)Cc1nnnn1Cc1ccco1)OCCO3	23µM	–	?	–	–	–
COc1ccccc1N1CCN(CC(=O)NC(=O)NCc2ccccc2)CC1	?	–	·	–	–	·
O=C(NC1CCN(Cc2ccccc2)CC1)c1ccccc1Cl	–	–	–	–	?	–
Cc1ccc(C(=O)OCC(=O)N(C)c2ccccc2)c(C)c1	–	–	?	–	–	–
